The values below come from ChEMBL document CHEMBL4513216, “Probing the Open Global Health Chemical Diversity Library for Multistage-Active Starting Points for Next-Generation Antimalarials” (ACS Infect Dis, 2020).

About 8,600 (12%) of roughly 69,000 compounds showed an effect of 50% or more. Shown is part of a subset that was picked to be rich in strong results.

The test system of the experiment is Plasmodium berghei. In words: Screen against P. berghei liver stage (PbLuc), transformed with Luciferase, at 10uM. The settings on record: tested at 10 uM. It counts as functional, HepG2.
Turning to `CC(C)(C)CN1CCC(c2nccnc2Nc2cnccn2)CC1`, the INHIBITION was determined as -0.232%.
Take `CS(=O)(=O)NCc1nnc2n1CCN(Cc1cccs1)C2`: the INHIBITION is recorded as 34.7%.
As for `CCC[C@@H]1CN(S(=O)(=O)c2ccc3[nH]c(=O)[nH]c3c2)C[C@H]1NC(C)=O`, the INHIBITION was found to be 3.73%.
Consider `Cn1nc(C2CCNC2)c2c(C(=O)NCC(F)(F)F)cc(C3CC3)nc21` (stereo unspecified), for which the INHIBITION was determined as 47.4%.
Regarding `CCc1cccc(NC(=O)CCN2CC=C(c3cnn(C)c3)CC2)c1`, the INHIBITION is 0.348%.
In the case of `COc1c(Br)cccc1CCNC(=O)c1ncoc1C`, the INHIBITION is given as -53.1%.
On to `CCOc1ccc(CNC(=O)N(C)CC(C)(C)O)cc1C`, for which the INHIBITION stood at 62.8%.
For `O=C(c1cc2ccccc2[nH]1)N1CCCCC1Cn1cccn1` (stereo unspecified) the value was 48.1%; for `CCCC(=O)Nc1cnn(CC(=O)Nc2ccc(SC)cc2)c1`, 14.3%.
As to `Cc1cc(C)n(CC2CCCN2C(=O)Cc2c(C)nn(C)c2C)n1` (stereo unspecified), the INHIBITION is -43.5%.
On to `CN(C)S(=O)(=O)N1CC[C@]2(O)CCN(CCc3cccc(F)c3)C[C@@H]2C1`, for which the INHIBITION worked out at 3.96%.
To `Cn1cc(-c2cc(C(F)(F)F)nn2CCC#N)cn1` belongs 20.1%; to `O=c1c2cccc(C(F)(F)F)c2ncn1CCN1CCNCC1`, -100%.
For `COc1ccccc1CN1CC[C@H]2[C@@H](C1)[C@H](c1ccsc1)CN2C(C)=O`, the INHIBITION stood at 24.8%.
`c1ccc(Sc2ccc3c(c2)OCO3)c(CNC2=NCCN2)c1`: the INHIBITION is given as 87.1%.
As for `CC(C)CCNC(=O)c1c(-n2cnnn2)sc2c1CCCC2`, the INHIBITION is listed as 23.4%.
Consider `O=C(CC1CCCC1)N1CCN2C[C@@H](CO)[C@H](c3ccccc3)[C@H]2C1`, for which the INHIBITION is -16.4%.
For `CCc1cnc2c(c1NCc1ccncc1)c(=O)n(C)c(=O)n2C` the value was 2.3%.
To `Cc1ncsc1CN1Cc2cnn(C)c2C(COCC2CC2)C1` (stereo unspecified) belongs -0.813%; to `CN(C)C(=O)N1C[C@H]2CC[C@@H](C1)N(C(=O)c1cccc(N(C)C)c1)C2`, 26.7%; to `COc1ccccc1C1(CNc2nnc(C)c(C)c2C#N)CCCC1`, 97.1%.
For `CCSc1nsc(NC(=O)COc2ccc3c(c2)OCO3)n1` the value was 49.4%.
Consider `CNc1cncc(C2CCCN2C(=O)c2ccc3c(c2)CCC3)n1` (stereo unspecified), for which the INHIBITION was 54.5%.
As for `COc1ccc(C)cc1CCNS(C)(=O)=O`, the INHIBITION is recorded as -18%.
On to `Cc1cc(N2CCC(N(C)C(=O)c3ccccc3)CC2)nc(C)n1`, for which the INHIBITION is 2.3%.
Turning to `CCCc1cc(N2CCC(Cc3cccc(C(N)=O)c3)C2)nc(C)n1` (stereo unspecified), the INHIBITION is 5.67%.
Consider `COCCC(=O)N1CCC2(COCc3cnc(NCC4CC4)nc32)C1` (stereo unspecified), for which the INHIBITION stood at 61.5%.
To `O=C(c1ccnnc1)N1C[C@@H]2C[C@@H](c3nc(C4CC4)cs3)O[C@@H]2C1` belongs -60.2%; to `CCN(Cc1ccco1)C(=O)NCC(C)N1CCc2sccc2C1` (stereo unspecified), -3.72%.
Regarding `Cc1ccc(OC2CCN(S(=O)(=O)N(C)C)CC2)nc1`, the INHIBITION worked out at 35.4%.
For `CCOCC1CN(C(=O)Cc2ccccn2)Cc2cnn(C)c21` (stereo unspecified), the INHIBITION is listed as -45.8%.
In the case of `Cc1ccc(C(=O)NS(=O)(=O)Cc2ccc(F)cc2)cc1S(C)(=O)=O`, the INHIBITION was 41.6%.
Regarding `COCCN1CCC(c2nc3ccc(N4CCCC4)cn3n2)CC1`, the INHIBITION is reported as 52%.
`CCOc1nnc(CN2CCN(CCOC)CC2)s1`: the INHIBITION is on record as 53.4%.
`CC(C)CCC(=O)NCc1ccc(N2CCCCC2)cc1`: the INHIBITION is listed as 15.5%.
As to `CC(=O)Nc1cccc2c1ccn2CC(=O)Nc1nc[nH]n1`, the INHIBITION is 21.5%.
Consider `CCc1ccc(C(=O)N2CCCn3nnc(Cn4cccn4)c3C2)cc1`, for which the INHIBITION turned out to be 52.3%.
To `Cc1nccc(N[C@H]2CN(CCC(=O)NC3CCCC3)C[C@@H]2C2CC2)n1` belongs 26.5%; to `CC(C)CN1CCC(NC(=O)c2ccc(F)cc2F)CC1`, 31.1%; to `Cc1cccc(COC2COC3(CCN(Cc4ccoc4)CC3)C2)n1` (stereo unspecified), 11.4%.
For the compound `CC(NC(=O)NCCCN(C)S(C)(=O)=O)c1cccnc1` (stereo unspecified), the INHIBITION amounted to -9.37%.
For `CSCc1cccc(S(=O)(=O)N2CCC(C)CC2)c1` the value was 32.4%; for `CC(C(=O)N1CCN(c2ncccn2)CC1)n1cncn1` (stereo unspecified), 10%.
As for `COc1cc(S(=O)(=O)N2C[C@@H](C)[C@@](C)(O)C2)c(C)cc1C`, the INHIBITION is on record as 54.5%.
Turning to `COCC(=O)N1CCC(c2nc3ccc(N4CCOCC4)cn3n2)CC1`, the INHIBITION stood at 45.2%.
For the compound `CN(CCn1ccc2ccccc21)C(=O)CS(C)(=O)=O`, the INHIBITION was 34.1%.
For the compound `CCCN1CCc2c(C(=O)N(C)Cc3ccccn3)nn(C)c2C1`, the INHIBITION is 55.6%.
As for `Cc1cc(=O)n2nc(Oc3cccc(I)c3)sc2n1`, the INHIBITION is 35.7%.
As to `O=C(NCCCC(=O)N1Cc2ccccc2C1)NCc1ccsc1`, the INHIBITION was 23.5%.
On to `c1ccc(OCCN2CCC(c3nnc(-c4cccnc4)o3)CC2)cc1`, for which the INHIBITION worked out at 20.8%.
`c1coc(-c2noc(CN3CCCCC3Cn3cncn3)n2)c1` (stereo unspecified): the INHIBITION worked out at 17.4%.
With `CCCN(CC(F)F)C(=O)CCc1c(C)nc2cc(O)nn2c1C`, the INHIBITION is 4.1%.
To `CC(C)C(=O)N1CCN(Cc2csc(-c3ccccn3)n2)CC1` belongs 47.4%; to `COc1cccc2c1OCC(NCc1cnn(-c3ccccc3)c1)C2` (stereo unspecified), 62.8%; to `O=C(O)c1nnn(-c2ccc(OC(F)(F)F)cc2)c1-c1ccncc1`, -22.1%.
For `COCc1cc(O)nc(C2CCCN(Cc3ccc(F)cc3)C2)n1` (stereo unspecified) the value was 39.7%; for `Cc1nn(C)c(Cl)c1C1CCCN1Cc1cccc(C(N)=O)c1` (stereo unspecified), 11.2%; for `CC(C)C(CCO)NC(=O)Nc1ccc(-c2csnn2)cc1` (stereo unspecified), -6.39%.
For `O=C(CCn1ccc2cc(Br)ccc21)NCc1ccc(C(=O)O)cc1` the value was 19%; for `CN(Cc1ccco1)C(=O)NC1CCCN(c2ncccn2)C1` (stereo unspecified), 4.865%; for `CCOC1COC2(CCN(c3cccc(C)n3)CC2)C1` (stereo unspecified), 16.6%.
`Cc1ccsc1C(=O)N1CCN(Cc2cscn2)CC1`: the INHIBITION was -6.14%.
Take `CCCc1n[nH]c(=O)n1[C@@H](CC)c1ccccc1`: the INHIBITION is reported as 3.38%.
As for `Cc1ccccc1-c1noc(CN2CCc3cncnc3C2)n1`, the INHIBITION is reported as 8.195%.
On to `CS(=O)(=O)c1ccc(C(=O)NCc2nc3cc(F)ccc3[nH]2)cc1`, for which the INHIBITION is 52.2%.
On to `COCCN1CCC(Cc2cncc(-c3ccc(C(=O)O)cc3)n2)CC1`, for which the INHIBITION is on record as 31.6%.
For the compound `COCCN1CCc2cc(C(=O)N(C)C)c(NC(C)C)nc2CC1`, the INHIBITION is given as 18.1%.
`COC(=O)C1CCN(C(=O)Cn2ccc(-c3ccc(F)cc3)n2)CC1`: the INHIBITION is recorded as -36.4%.
Regarding `CCN1CC(O)CN(C(=O)c2ccc(SC)cc2)CC1=O` (stereo unspecified), the INHIBITION is reported as 47.2%.
For `CCc1nnc(CN2CCC(c3nc4cc(Cl)ccc4o3)CC2)o1`, the INHIBITION is on record as 33.8%.
As for `Cn1cc(C(=O)Nc2cc(F)ccc2OCC2CCCO2)ccc1=O` (stereo unspecified), the INHIBITION is 13.6%.
To `c1nc(COCC2CC2)c2n1CCCN(CC1CC1)C2` belongs 11.5%.
For `Cc1nc(Nc2nccs2)cc(C2CCCN2C2CCOCC2)n1` (stereo unspecified) the value was 52.3%; for `CN(C)S(=O)(=O)N1CCC2(CCCN(Cc3ccc(F)cc3)C2=O)C1` (stereo unspecified), 36.8%; for `CC(C)n1cnnc1CNC(=O)c1cnn(Cc2ccccc2)c1`, -24.4%.
For the compound `Cc1nn(C(C)C)c(C)c1NC(=O)Nc1cccnc1N1CCCC1`, the INHIBITION is 26.9%.
As for `COCCNC(=O)[C@H]1C[C@@H]2CCN(c3ncccn3)C[C@@H]2O1`, the INHIBITION turned out to be 25.3%.
Regarding `COc1c(CNC(c2ccccc2F)c2nccn2C)c(C)nn1C` (stereo unspecified), the INHIBITION worked out at 2.95%.
With `O=C(c1cccs1)N1CCC(n2nc(-c3ccco3)ccc2=O)CC1`, the INHIBITION is given as 50.6%.
In the case of `COCC(=O)NCc1cc(=O)n2c(n1)CN(Cc1ccsc1)CCC2`, the INHIBITION came to 41.5%.
On to `COCCN1C[C@@H]2OCCN(c3ccnc(N(C)C)n3)[C@@H]2C1`, for which the INHIBITION is reported as -16.9%.
For the compound `Cc1cnn(CC2CN(CC(=O)Nc3nccs3)CCO2)c1` (stereo unspecified), the INHIBITION stood at 29.6%.
For `Cc1ccc(C(=O)Nc2ccc(N3CCC(O)CC3)c(C#N)c2)s1` the value was 17.6%.
For `CCNc1nc(C(=O)N(C)Cc2nc(CC)no2)cs1` the value was 53.4%; for `CCn1nc(C)c(NC(=O)CCn2ncc3cc(C)ccc32)c1C`, 50.7%.
On to `CCN(CC)C(=O)C1CCC(=O)N(CCc2cccc(F)c2)C1` (stereo unspecified), for which the INHIBITION was 12.3%.
`COc1cccc(-n2nnc(C(=O)N3CCCC3)c2C)c1`: the INHIBITION came out at 2.26%.
`O=C(c1ccncn1)N1CCC[C@]2(C[C@H](OCC3CC3)CO2)C1`: the INHIBITION was found to be 50.9%.
To `COCCN1CCC(CNC(=O)C2(c3cc(C)cc(C)c3)CCC2)C1` (stereo unspecified) belongs 40.9%; to `CN(C)C(=O)N1C[C@H]2CC[C@@H](C1)N(Cc1nnc(-c3ccco3)o1)C2`, 11.6%; to `c1cncc(-c2noc(CN3CCc4cncnc4C3)n2)c1`, 22.683%.
For the compound `O=C1CN(C(=O)CN(CC2CCC2)CC(F)(F)F)CCN1`, the INHIBITION was 31%.
With `N#Cc1ccc(CN2CCN(Cc3ccncc3Cl)CC2=O)cc1`, the INHIBITION stood at 25.7%.
For `CC(C)n1ccnc1C1CCN(Cc2ccc(C(F)(F)F)c(F)c2)CC1` the value was 42.5%; for `CC(C)n1ccc(-c2cc(C(=O)N3CCN(C)CC3)c3ccccn23)n1`, 16.9%; for `CC(=O)NCCCNCc1c(C)nn(CC(C)C)c1N(C)C`, 61.1%.
With `COCCNC(=O)c1cc(-c2cc[nH]n2)n2ccccc12`, the INHIBITION is -22.5%.
For the compound `Cc1ccccc1C(CNC(=O)CSc1nnc(N)s1)N(C)C` (stereo unspecified), the INHIBITION is 54.7%.
For `COc1cccc(COCC(=O)N2CCCN(CC(N)=O)CC2)c1`, the INHIBITION worked out at -101%.
As to `O[C@@]1(Cn2cnc(Cl)c2Cl)CCCN2CCCC[C@@H]21`, the INHIBITION is 40.3%.
For `COc1ncccc1NC(=O)N(Cc1ccco1)C1CC1`, the INHIBITION came to -18%.
Regarding `Cc1nnc([C@@H]2CC[C@@H]3[C@@H](CCN3S(=O)(=O)c3cccnc3)O2)o1`, the INHIBITION was determined as 14.2%.
To `Cc1ccc(C)c(CC(=O)NC2CCC(N3C(=O)CCC3=O)CC2)c1` (stereo unspecified) belongs 50.1%; to `CN(C)C(=O)[C@@H]1CCO[C@@H]2CCN(Cc3ccc4c(c3)OCO4)C[C@@H]21`, 10.8%.
As for `CCc1ccc(CN2CCC(CNC(=O)c3ccc(C)nc3)C2)nc1` (stereo unspecified), the INHIBITION was -16.8%.
In the case of `Cc1cc(C)n(CC(C)NCc2nncn2C2CCCCC2)n1` (stereo unspecified), the INHIBITION is on record as -47.9%.
